# Measured values from the OligoGym collection.
# Target: SYT2
# Assay: pooled miR-30 sensor sort-seq; sequence = guide strand
# Details: shRNA
# Further: reference of the scale not given here.
row,Sequence,sensor-assay potency score (higher = more potent)
1,TTTGGTCTCATATTTCTTCTTC,0.677
2,TTTATCTCATTGAATAACTTCT,-0.172
3,TTCTGAATCTGCTCGAAGGGGA,0.015
4,TTTCTGAATCTGCTCGAAGGGG,-0.751
5,TATTTCTTCTTCTTGTCAGGAA,0.447
6,TTGGCCAGCATGTCGGACCAGT,-0.931
7,TTGAATAACTTCTCCTTCAGTT,0.105
8,TACCTGGACTTTCTGAATCTGC,-0.968
9,TATCTCATTGAATAACTTCTCC,-0.214
10,TTGACATAAGGGTCTGAGGTGC,-0.653
11,TTTGGCAAACATGTCCTCCTGA,0.92

# Target: SYTL1
# Assay: as above
# Details: shRNA
row,Sequence,sensor-assay potency score (higher = more potent)
1,TTGACGTAGGGGTCCGAGCGGC,-0.281
2,TGAGGTCCAACAGTCCTTCAGT,-0.459
3,TTCTCTTTCACAGCAGCCTCAG,-1.16
4,TTCCTGCGCATAGACGCTCGGA,-0.515
5,TCGCACAACCCTTGTACGCTGG,-0.836
6,TTGTACGTAAGTGTCCAGGGAT,0.203
7,TTCACCGCCGTCTTGCGCTTGC,-0.681
8,TAGACGCTCGGACAAGGTCAGA,-1.39
9,TTTCACAGCAGCCTCAGCCTCC,-0.778
10,TTATCCGGGAGGAGGTAGCTTT,-1.36
11,TTCTTCACCGCCGTCTTGCGCT,-1.02
12,TTGAACACAGGGCTGAGGCTGC,0.21

# Target: SYTL4
# Assay: as above
# Details: shRNA
row,Sequence,sensor-assay potency score (higher = more potent)
1,TTCAACTCTATTTCCTTGGCGC,0.409
2,TCATGTACCACATCTTCTGGGC,0.653
3,TTTCATGTACCACATCTTCTGG,-0.423
4,TTAGTGTACTCTGAAGGCCTGA,-0.464
5,TTCATGTACCACATCTTCTGGG,0.0201
6,TTTCTTCAACTCTATTTCCTTG,-0.969
7,TAATCCTTTTCTCATCTGCTTT,-1.12
8,TTATCCAGAGAGTCTCTCCTGG,-0.0866
9,TTTGGGAGCAGACATCTTCTTC,-0.722
10,AACACTGAGAATCAAATCCTTT,-1.16
11,TTCTTTAGTCGCCTAATCCTTT,-1.13
12,TAGTGGATTAACAGTGTCCCGC,-0.966

# Target: TAAR8
# Assay: as above
# Details: shRNA
row,Sequence,sensor-assay potency score (higher = more potent)
1,TAATAAGCACTCCAACAGCAAA,-1.57
2,TCAATTAATATATCAACTGTAT,-0.769
3,TTATAGCTTGTTGTTTAGCTAT,-0.98
4,TATAGCTTGTTGTTTAGCTATA,-1.63
5,TTTAGCTATAAGAAAAATCTTA,-0.583
